FEN1 inhibitor: blocks human flap endonuclease 1 | P39748 | Recombinant FEN1 flap cleavage, fluorescence, 15 min | Potency, µM (titrated, usually from 114 µM), for the others: at the highest dose activity change, negative = inhibition, most hits filed as inhibitors | 390,000 compounds, 0.35% hits | AID 588795; note: potency is the fitted concentration of half-maximal effect; % is set by controls: 0 for no effect and ±100 for the full control effect; nearly all actives have a fitted effect of over 65% in size
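Enzyme 10 nM, 15 min RT preincubation with compound; start with substrate 50 nM final; reads at 0 and 15 min; qHTS titration, four-parameter Hill fit.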
WRN inhibitor: WRN helicase (human) inhibition | WRN helicase unwinding, fluorescent forked duplex, kinetic | 360,000 compounds, 0.46% hits | Q14191 | Potency, µM (top dose mostly 114 µM), without a hit: at the highest dose activity change, negative = inhibition, most hits filed as inhibitors; note: potency is the fitted concentration of half-maximal effect; % is set by controls: 0 for no effect and ±100 for the full control effect; nearly all actives have a fitted effect of over 55% in size
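WRN at 20 nM final was preincubated with compound for 15 min at room temperature; reaction started with 100 nM forked duplex oligonucleotide carrying fluorophore and quencher plus 2 mM ATP (final). Unwinding followed kinetically by red fluorescence (ex 525/em 598 nm).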
Tb PFK inh-1: inhibitors of T. brucei phosphofructokinase; O15648; T. brucei PFK, ADP-Glo luminescence; Potency, µM (series often up to 57.5 µM), without a hit: at the top dose activity, negative = inhibition, most hits filed as inhibitors; 330,000 compounds, 0.17% hits; AID 485367;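 note: potency is the fitted concentration of half-maximal effect; 0% = uninhibited 1x PFK enzyme wells and -100% = no-enzyme wells; nearly all actives have a fitted effect of over 60% in size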
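In TEA buffer at pH 8.0 with 5 mM MgCl2, enzyme (1.25 nM) converted F6P (0.5 mM) and ATP (0.1 mM) for 45 min at room temperature. ADP product was read by luciferase luminescence.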
PI5P4Ka inh: inhibitors of human PI5P4K alpha; max response, %; AID 652105; PI5P4Kalpha enzyme, ADP-Glo luminescence, 60 min; hits give low values; P48426; 330,000 compounds, 1.2% hits; active = max response of -50% or lower; inconclusive = between -30% and -50%; inactive = -30% or higher; note: value at the top dose of about 77 µM; % is set by controls: 0 for no effect and ±100 for the full control effect
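Enzyme plus substrate dispensed, test compounds pinned in, then ATP (5 microM final) added. After 60 min at RT, ADP-Glo reagent 1 for 45 min and reagent 2 for 30 min preceded luminescence imaging.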
PGK inhibitor: T. brucei PGK inhibition | 380,000 compounds, 0.043% hits | PGK/GAPDH coupled, Kinase-Glo luminescence, 60 min | Potency, µM (highest dose often 57.5 µM), without a hit: top-dose activity change, negative = inhibition, hits mostly inhibitors | P07378; note: potency is the fitted concentration of half-maximal effect; % is set by controls: 0 for no effect and ±100 for the full control effect; nearly all actives have a fitted effect of over 60% in size
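Recombinant glycosomal PGK reaction used 1,3-bisphosphoglycerate generated in-well by GAPDH (100nM final) in 100mM TEA pH 7.6, 5mM MgCl2, 0.01% Tween-20. After 60 minutes at room temperature, ATP was read by Kinase-Glo Plus luminescence end-point.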
TDP1 inh: blocks human tyrosyl-DNA phosphodiesterase 1; Q9NUW8; recombinant TDP1, AlphaScreen DNA substrate cleavage; Potency, µM (series often up to 130 µM), for inactives: at the highest dose activity change, negative = inhibition, most hits filed as inhibitors; 350,000 compounds, 0.28% hits; AID 485290; note: potency is the fitted concentration of half-maximal effect; % is set by controls: 0 for no effect and ±100 for the full control effect; nearly all actives have a fitted effect of over 40% in size
Target sequence (Q9NUW8 whole entry, looked up): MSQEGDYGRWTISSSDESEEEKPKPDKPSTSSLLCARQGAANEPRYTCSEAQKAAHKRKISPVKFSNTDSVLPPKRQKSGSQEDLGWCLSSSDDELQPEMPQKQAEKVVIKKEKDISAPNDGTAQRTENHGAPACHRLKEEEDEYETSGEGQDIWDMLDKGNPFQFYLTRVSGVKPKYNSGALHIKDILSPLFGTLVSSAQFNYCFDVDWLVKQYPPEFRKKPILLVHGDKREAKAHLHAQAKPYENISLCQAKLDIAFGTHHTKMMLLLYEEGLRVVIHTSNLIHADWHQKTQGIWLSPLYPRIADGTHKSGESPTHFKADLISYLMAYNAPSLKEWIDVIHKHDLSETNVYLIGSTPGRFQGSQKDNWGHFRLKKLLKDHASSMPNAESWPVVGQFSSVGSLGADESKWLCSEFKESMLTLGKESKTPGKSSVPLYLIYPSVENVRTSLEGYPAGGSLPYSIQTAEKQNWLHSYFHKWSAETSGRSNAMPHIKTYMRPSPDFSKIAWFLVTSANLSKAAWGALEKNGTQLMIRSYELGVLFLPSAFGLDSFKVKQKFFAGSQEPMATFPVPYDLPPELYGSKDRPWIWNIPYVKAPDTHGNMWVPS
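Signal: AlphaScreen proximity between streptavidin donor and anti-FITC acceptor beads on intact substrate. Reaction: Tdp1 1 nM, substrate 15 nM final, 5 min RT after 15 min compound preincubation.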
Tb PFK KinaseGlo: inhibits T. brucei PFK measured by ATP depletion; Potency, µM (top dose mostly 57.5 µM), without a hit: top-dose inhibition; 1,100 compounds, 47% hits; shares compounds with Tb PFK inh-1; Tb PFK enzyme, ATP depletion, Kinase-Glo Plus luminescence; calls by dose curve; note: potency is the fitted concentration of half-maximal effect; nearly all actives have a fitted effect of over 60% in size
Tb PFK inh-2: validation of T. brucei phosphofructokinase inhibitors | shares compounds with Tb PFK inh-1 | purified T. brucei PFK, ADP-Glo luminescence, 45 min | Potency, µM (titrated, usually from 57.5 µM), without a hit: at the highest dose activity change, negative = inhibition, most hits filed as inhibitors | 1,100 compounds, 41% hits | AID 504637;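 note: potency is the fitted concentration of half-maximal effect; plate controls were full PFK enzyme control for no effect and no enzyme control for full effect; nearly all actives have a fitted effect of over 60% in size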
Starred values were filed as active, the others as inactive; i = inactive; ? = inconclusive; . = not tested or not shown; [ ] = another dose, or the depositor's remark. Rows were chosen to be rich in hits. Some 1.5% of all compounds tested hit in one or more screens of this group. Unless noted, calls come from the whole dose curve; as a rule, active = well fitted curve in the direction sought with a large enough effect; inconclusive = small, poorly fitted or top-dose-only effect, or another doubt; inactive = no such curve, though single readings can be large; an effect the other way counts as inactive or inconclusive.

SMILES	FEN1 inhibitor	WRN inhibitor	Tb PFK inh-1	PI5P4Ka inh	PGK inhibitor	TDP1 inh	Tb PFK KinaseGlo	Tb PFK inh-2
C[C@]12CCC(=O)C=C1CCc1ccc(O)cc12	.	.	.	.	.	11%[56.1 µM]	.	.
N#Cc1c(F)cccc1NCc1cccnc1	7%	-12%	?	-5	9%	.	?	-9%
Cc1coc2c1CCC(C)C2 (centres undefined)	.	.	.	.	.	5%	.	.
COc1cccc(NC(=S)Nc2ccc(O)cc2)c1	-21%	-2%	?	?	-6%	.	?	-14%
COc1ccc2cc1Oc1ccc(cc1)CC1c3cc(c(OC)cc3CCN1C)Oc1c(OC)c(OC)cc3c1C(C2)N(C)CC3 (centres undefined)	.	.	.	.	.	15%[56.1 µM]	.	.
CCN(CC)c1ccc(NC(=O)CSc2ccsc2[N+](=O)[O-])c(C)c1	2%	?	?	?	-10%	-2%	?	-27%
CCN(CC)C(=O)c1ccc(NC(=O)c2ccc(-n3cncn3)c([N+](=O)[O-])c2)cc1	0%	-6%	-8%	-7	2%	.	.	.
CC(=O)[C@H]1[C@H]([C@H](O)[C@H](O)CO)O[C@](O)(C(=O)O)C[C@@H]1O	6%	1%	1.7µM*	-3	-10%	.	?	-16%
COc1ccc(C(=O)NCc2ccc(Cl)c(Cl)c2)cc1OC	4%	-7%	13µM*	7	0%	-2%	8.5µM*	27µM*
C=C(C)C1Cc2c(ccc3c2OC2COc4cc(OC)c(OC)cc4C2C3=O)O1 (centres undefined)	.	.	.	.	.	14%	.	.
c1ccc2nc3ccccc3cc2c1	?	.	.	.	.	7%	.	.
Clc1ccc(Cn2cc(Br)cn2)cc1Cl	-1%	-4%[57.1 µM]	24µM*	.	0%	1%	6µM*	12µM*
O=C(O)C1CN(CP(=O)(O)O)CCN1 (centres undefined)	.	.	.	.	.	2%	.	.
NC1CCCC[C@@H]1N (some centres undefined)	.	.	.	.	.	13%	.	.
Fc1ccc(CNc2ncnc3cc(Cl)ccc23)cc1	-5%	7%	19µM*	0	i	.	?	27µM*
CCOC(=O)C1CCN(/C=C2/C(=O)NC(=O)N(Cc3ccco3)C2=O)CC1	-35%	?	?	-73*	?	40µM*	?	?
CCCCC[C@@H](/C=C/C=C\CCCCCCCCCC(=O)O)OO	.	.	.	.	.	5%	.	.
C[C@]12CCC3C(CC[C@H]4C[C@H](O)CC[C@]34C)[C@@H]1CC[C@@H]2C(=O)CO (some centres undefined)	.	.	.	.	.	5%	.	.
[O-][Cl+2]([O-])O	.	.	.	.	.	12%	.	.
O=C1N(c2ccc(Cl)c(Cl)c2)CN(Cc2ccccc2)CN1n1cnnc1	-8%	0%	27µM*	0	-6%	-1%	?	-16%
COc1cc(/C=C/c2[nH]c(=O)[nH]c(=O)c2[N+](=O)[O-])cc([N+](=O)[O-])c1O	?	-13%[11.6 µM]	?	-84*	.	.	-25%	?
O=C1NC(=O)C(Nc2ccc(Cl)c(Cl)c2)C(=O)N1	-8%	-22%	.	3	-13%	.	.	.
CCOC(=O)c1c(NC(=O)C2C3C=CC(C3)C2(C)C(=O)O)sc2c1CCCC2 (centres undefined)	-10%	-19%[57.1 µM]	?	-15	?	?	?	27µM*
O=C(CSc1nc2ccccc2s1)Nc1ccc(Cl)c(C(=O)O)c1	3%	-17%	?	?	-1%	0%	-25%	19%
CC[C@H]1C2CC3[C@@H]4N(C)c5ccccc5[C@]45C[C@@H](C2[C@H]5O)N3[C@@H]1O (some centres undefined)	.	.	.	.	.	14%[56.1 µM]	.	.
SMILES	FEN1 inhibitor	WRN inhibitor	Tb PFK inh-1	PI5P4Ka inh	PGK inhibitor	TDP1 inh	Tb PFK KinaseGlo	Tb PFK inh-2
O=C(N/N=C/c1sc2ccccc2c1O)c1cccc2ccccc12	-11%	-26%	?	-16	i	8%	-25%	?
CCC(=O)Nc1ccc(N2CCN(CC)CC2)c(Cl)c1	0%	8%	-1%	0	-3%	0%	.	.
CC[C@H](CC[C@@H](C)C1CC[C@H]2[C@@H]3CC=C4C[C@@H](O)CC[C@]4(C)[C@H]3CC[C@]12C)C(C)C (some centres undefined)	.	.	.	.	.	9%[56.1 µM]	.	.
CC(C)C1O/C(=N/C(=O)Nc2ccc(Cl)c(Cl)c2)NC1=O (centres undefined)	-5%	-13%	9.5µM*	10	7%	3%	24µM*	27µM*
COC(=O)COc1ccc(Cl)cc1Cl	.	.	.	.	.	9%[56.1 µM]	.	.
CCN1CCN(C(=S)c2ccc(OC)cc2)CC1	2%	-23%	?	-17	-10%	5%	27µM*	34µM*
O=C(Nc1ccc(Cc2ccncc2)cc1)c1ccc(Cl)c([N+](=O)[O-])c1	-24%	-7%	21µM*	-9	-5%	-1%	21µM*	?
Cc1cc(C)c2c(=O)n(CC(=O)Nc3cccc(Cl)c3C)sc2n1	?	2%	4.8µM*	-87*	10%	-2%	?	6µM*
C[C@@H]1O[C@@H](O[C@@H]2C=C3CC[C@@H]4[C@@H](CC[C@]5(C)[C@H](c6ccc(=O)oc6)CC[C@@]45O)[C@@]3(C)CC2)[C@H](O)[C@H](O)[C@H]1O	-5%	.	.	.	.	.	.	.
O=c1c2ccccc2sn1-c1cc(S(=O)(=O)N2CCOCC2)ccc1N1CCCC1	-14%	-24%	9.5µM*	.	-7%	-6%	?	?
OC[C@H]1OC(O)C[C@@H](O)[C@@H]1O (some centres undefined)	-4%	-7%	-10%	0	-6%	.	.	.
Cc1cc(C)c2oc(C(=O)Nc3ccc(S(=O)(=O)Nc4nccs4)cc3)cc(=O)c2c1	-18%	-9%[11.6 µM]	?	-27	3%	.	-29%	?
CN(C)c1ccc(NC(=O)c2ccc(Cn3cc([N+](=O)[O-])cn3)cc2)cc1	1%	9%	24µM*	-12	i	7%	12µM*	27µM*
CNC(=S)NNC(=O)c1cccn(Cc2ccc(Cl)c(Cl)c2)c1=O	-14%	4%	8.5µM*	.	1%	10%	2.7µM*	8.5µM*
COC(=O)/C=C/C(=O)N[C@@H]1CC[C@@]2(O)[C@H]3Cc4ccc(O)c5c4[C@@]2(CCN3CC2CC2)[C@H]1O5	.	.	.	.	.	9%	.	.
COc1ccc(C=O)cc1OC	.	.	.	.	.	10%	.	.
Nc1nc(SCc2ccc(Cl)c(Cl)c2)n[nH]1	0%	0%	13µM*	11	-8%	-3%	9.5µM*	13µM*
CCCOc1ccc(/C(O)=C2/C(=O)C(=O)N(CCCn3ccnc3)C2c2ccc(C)o2)cc1 (centres undefined)	3%	-14%	?	-6	6%	.	?	30µM*
Cc1cc(C)n2c(=S)[nH]nc2n1	-1%	56µM*	?	-76*	-9%	3%	27µM*	?
